Source: PubChem BioAssay (NCATS)
Results filed as inconclusive are left out. Calls of active or inactive are those of the source. Calls follow the shape of the full dose curve.

Molecular target: Peroxisome proliferator-activated receptor delta (Homo sapiens) (UniProt Q03181)
Assay: qHTS assay for small molecule agonists of peroxisome proliferator-activated receptor delta signaling (AID 588534)
Details: HEK293T PPARdelta-UAS-bla, beta-lactamase ratio, 18 h; series mostly up to 76.7 µM
Description: NIH Chemical Genomics Center [NCGC] U.S. Environmental Protection Agency [EPA] National Institutes of Environmental Health Sciences [NIEHS] National Toxicology Program [NTP] NCGC Assay Overview The Peroxisome proliferator-activated receptors (PPARs) are lipid-activated transcription factors of the nuclear receptor superfamily with three distinct subtypes namely PPAR alpha, PPAR delta (also called PPAR beta) and PPAR gamma. All these subtypes heterodimerizes with Retinoid X receptor (RXR) and have different physiological functions. […] This role of PPAR delta implicates the potential use of its ligands in the treatment of metabolic disorders.
Compounds were screened in a titration series in 1536-well format. […] Concentration-response titration points for each compound were fitted to the Hill equation yielding concentrations of half-maximal stimulation (EC50) and maximal response (efficacy) values. qHTS protocol for PPAR-delta beta-lactamase assay in agonist mode [Step] [Parameter] [Value] [Description] 1. Reagent; 6 uL; 4000 cells/well 2. Incubation; 37 C for 5 hrs 3. Compounds; 23 nL; 0.59 nM to 92 uM 4. […] Incubation; 37 C for 18 hrs 6. Detection reagent; 1 uL of CCF4-dye 7. Incubation; RT for 2 hrs 8. Detection; Fluorescence; Envision plate reader

Sequence of Peroxisome proliferator-activated receptor delta (Homo sapiens) (Q03181 whole entry, looked up): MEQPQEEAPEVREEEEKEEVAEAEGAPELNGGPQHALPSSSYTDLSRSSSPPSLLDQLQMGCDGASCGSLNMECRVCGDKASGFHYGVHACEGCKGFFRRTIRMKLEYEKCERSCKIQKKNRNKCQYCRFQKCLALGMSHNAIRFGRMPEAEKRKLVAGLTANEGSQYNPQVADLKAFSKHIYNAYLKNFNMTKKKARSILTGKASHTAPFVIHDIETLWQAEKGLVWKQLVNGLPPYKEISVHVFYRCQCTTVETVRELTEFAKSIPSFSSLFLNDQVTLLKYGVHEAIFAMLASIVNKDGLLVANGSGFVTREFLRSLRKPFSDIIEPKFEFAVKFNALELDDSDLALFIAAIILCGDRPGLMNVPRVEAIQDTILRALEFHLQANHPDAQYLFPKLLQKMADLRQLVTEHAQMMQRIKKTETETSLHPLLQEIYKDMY

Structure (SMILES) | outcome
CCC(Cl)CC(Cl)C(Cl)C(Cl)C(Cl)C(C)Cl (stereo not given) | inactive
O=C(O)CNC(=O)c1ccc([N+](=O)[O-])cc1 | inactive
CCOC(=O)C1OC1c1ccccc1 (stereo not given) | inactive
CC/C=C/CCCCCCCCCCOC(C)=O | inactive
O=C1CCCCC1 | inactive
Oc1cc(Cl)cc(Cl)c1Cl | inactive
O=C1CCCC/C=C/CCCCCCCCCO1 | inactive
Cc1cccc2ccccc12 | inactive
O=C(O)c1ccc(C(=O)O)c(C(=O)O)c1 | inactive
CCOC(=O)Nc1cccc(OC(=O)Nc2ccccc2)c1 | inactive
CC(C)OC(=O)c1ccccc1C(=O)OC(C)C | inactive
O=S(=O)(O)c1ccc(N=Nc2c(O)ccc3cc(S(=O)(=O)O)ccc23)cc1 | inactive
FB(F)F | inactive
C[Si](Cl)(Cl)[Si](C)(Cl)Cl | inactive
CCOP(=O)(OCC)Oc1nc(Cl)c(Cl)cc1Cl | inactive
O=C1OC(=O)c2ccccc21 | inactive
Cc1cc(Cl)ccc1OC(C)C(=O)O (stereo not given) | inactive
CC(=O)Nc1ccccc1C | inactive
Cl[Si](Cl)(c1ccccc1)c1ccccc1 | inactive
C=CCCCCCCCCCC | inactive

Structure (SMILES) | outcome
CCCCCCCCCCCCCCCCCC#N | inactive
CC(C)N(C)C | inactive
Cc1c(C(=O)O)c(O)cc2c1C(=O)c1c(O)c([C@H]3O[C@H](CO)[C@@H](O)[C@H](O)[C@H]3O)c(O)c(O)c1C2=O | inactive
CC(C1CC1)C(O)(Cn1cncn1)c1ccc(Cl)cc1 (stereo not given) | inactive
CCN(CC)c1nc(C)cc(OP(=S)(OC)OC)n1 | inactive
COc1cc(OC)nc(NC(=O)NS(=O)(=O)c2ncccc2OCC(F)(F)F)n1 | inactive
Cc1ncc[nH]1 | inactive
O=C(Cl)c1cc(Cl)cc(Cl)c1 | inactive
COC(=O)C(C)Oc1ccc(Oc2ncc(C(F)(F)F)cc2Cl)cc1 (stereo not given) | inactive
O=C(O)c1ccccc1[N+](=O)[O-] | inactive
c1ccc2c(c1)Oc1ccccc1S2 | inactive
CO | inactive
C/C(C=O)=C/c1ccccc1 | inactive
CC(/C=C/C=C(C)/C=C/C(=O)O)=C\C=C\C=C(C)\C=C\C=C(C)\C=C\C(=O)O | inactive
O=NO | inactive
CCOc1ccc(C(C)(C)COCc2cccc(Oc3ccccc3)c2)cc1 | inactive
CC(=O)c1cccc([N+](=O)[O-])c1 | inactive
CC1COCc2cc3c(cc21)C(C)(C)C(C)C3(C)C (stereo not given) | inactive
O=S(=O)(O)C(F)(F)C(F)(F)C(F)(F)C(F)(F)C(F)(F)C(F)(F)F | inactive
Nc1ccccc1O | inactive
